What all share (parameters): scale not given: direction of the effect not stated beside the values
Experiment [1] concerns the target Protein translocase subunit SecA (Escherichia coli (strain K12)) (UniProt P10408). Description: Assay to Identify E. coli SecA ATPase Inhibitors. In kind it is functional. Conditions: 30 µM.
Experiment [2] deals with T1, Ubiquitin-activating enzyme e1, putative (Leishmania donovani (strain BPK282A1)) (UniProt E9BSI1).
T1 sequence (whole entry): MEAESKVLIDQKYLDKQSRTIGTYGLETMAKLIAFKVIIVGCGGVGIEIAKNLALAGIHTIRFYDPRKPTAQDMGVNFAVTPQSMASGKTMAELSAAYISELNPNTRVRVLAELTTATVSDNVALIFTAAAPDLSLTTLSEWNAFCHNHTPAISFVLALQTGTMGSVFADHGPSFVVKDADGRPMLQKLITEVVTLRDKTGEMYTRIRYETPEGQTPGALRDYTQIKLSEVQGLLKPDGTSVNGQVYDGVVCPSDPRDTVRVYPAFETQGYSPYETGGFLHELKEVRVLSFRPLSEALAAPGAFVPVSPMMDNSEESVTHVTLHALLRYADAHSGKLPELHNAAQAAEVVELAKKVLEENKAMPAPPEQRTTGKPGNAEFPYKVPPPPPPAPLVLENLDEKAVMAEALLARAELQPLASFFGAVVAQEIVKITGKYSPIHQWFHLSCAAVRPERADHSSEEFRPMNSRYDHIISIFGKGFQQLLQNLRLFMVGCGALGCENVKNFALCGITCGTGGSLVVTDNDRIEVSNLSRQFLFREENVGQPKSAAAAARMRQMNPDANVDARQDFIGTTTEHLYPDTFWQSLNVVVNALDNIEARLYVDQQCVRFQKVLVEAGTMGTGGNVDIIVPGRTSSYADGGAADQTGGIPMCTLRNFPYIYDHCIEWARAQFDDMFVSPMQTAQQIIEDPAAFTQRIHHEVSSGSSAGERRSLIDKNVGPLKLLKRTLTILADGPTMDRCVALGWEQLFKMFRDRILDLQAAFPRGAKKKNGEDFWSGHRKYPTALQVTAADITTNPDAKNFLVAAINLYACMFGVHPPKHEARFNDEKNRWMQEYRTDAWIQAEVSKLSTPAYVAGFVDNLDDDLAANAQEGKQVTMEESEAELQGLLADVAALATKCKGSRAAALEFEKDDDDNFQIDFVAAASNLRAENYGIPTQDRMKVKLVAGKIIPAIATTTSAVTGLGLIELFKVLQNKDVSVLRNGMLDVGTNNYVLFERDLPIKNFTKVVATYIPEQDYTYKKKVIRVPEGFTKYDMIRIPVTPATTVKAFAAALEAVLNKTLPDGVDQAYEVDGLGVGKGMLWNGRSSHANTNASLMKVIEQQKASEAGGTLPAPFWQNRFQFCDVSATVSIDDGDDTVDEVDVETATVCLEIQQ
Description: Leishmania donovani Ubiquitin Activating Enzyme (LdE1). The note with it: 30 µM. In kind it is functional.

In experiment [3] the target is AMP-activated protein kinase, AMPK (Homo sapiens) (UniProt P54646+O43741+P54619+Q9UGJ0+Q9Y478+Q13131+Q9UGI9). Briefly: AMP-dependent Kinase enzyme assay. An in vitro enzyme assay that detects ADP turnover that is directly proportional to AMPK activity. This uses naive AMPK that is activated during the assay with MK-8722. In kind it is functional. Conditions: 30 µM.

Experiment [4] concerns the target Sialic acid-binding Ig-like lectin 9 (Homo sapiens) (UniProt Q9Y336). Briefly: Hs-Siglec9 ALPHAscreen SOP 20170721. The note with it: 10 µM. In general terms: Alpha assays give light when donor and acceptor beads are brought close together.
In a further experiment the test system is Trypanosoma cruzi. Description: Trypanosoma cruzi phosphomannomutase and mannose-1-phosphate guanylyltransferase assay. In kind it is functional. Conditions: 10 µM.
Experiment [5] concerns the target T2, Arginase-2, mitochondrial (Homo sapiens) (UniProt P78540).
T2 sequence (whole entry): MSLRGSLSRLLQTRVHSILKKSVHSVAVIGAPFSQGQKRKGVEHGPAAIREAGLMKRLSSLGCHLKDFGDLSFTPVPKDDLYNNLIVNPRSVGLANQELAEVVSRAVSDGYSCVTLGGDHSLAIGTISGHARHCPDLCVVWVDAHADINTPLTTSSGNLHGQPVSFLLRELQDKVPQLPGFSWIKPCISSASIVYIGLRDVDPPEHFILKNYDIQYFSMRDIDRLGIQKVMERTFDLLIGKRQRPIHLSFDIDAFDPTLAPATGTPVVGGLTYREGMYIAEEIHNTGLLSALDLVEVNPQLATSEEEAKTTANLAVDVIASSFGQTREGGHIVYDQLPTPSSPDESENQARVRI
Briefly: in vitro enzyme assay to detect the production of urea directly proportional to the activity of Arginase II. Note: in the data most compounds retested in dose-response had high values. In kind it is functional. Conditions: 33.3 µM.

Experiment [6] concerns the target T3, Proteasome subunit beta (Trypanosoma cruzi) (UniProt O96673).
T3 sequence (whole entry): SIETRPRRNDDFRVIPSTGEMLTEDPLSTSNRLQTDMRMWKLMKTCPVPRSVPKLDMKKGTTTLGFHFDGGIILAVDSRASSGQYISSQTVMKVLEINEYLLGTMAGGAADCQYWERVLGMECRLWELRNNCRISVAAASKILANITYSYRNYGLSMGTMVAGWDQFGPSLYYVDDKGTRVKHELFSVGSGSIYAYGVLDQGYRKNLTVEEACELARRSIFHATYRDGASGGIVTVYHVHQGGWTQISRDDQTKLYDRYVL
Description: Trypanosoma cruzi proteasome chymotrypsin-like activity (TcProtChymo) assay. Note: in the data most compounds retested in dose-response had high values. The format is functional. Conditions: 9.37 µM.

A further experiment is filed under the species Homo sapiens. Description: To identify inhibition of the IFN signalling (Jak-Stat) pathway via expression of an eGFP reporter gene under the control of an IFN-stimulated response element (ISRE) containing MxA promoter. The format is functional. Conditions: 30 µM. For orientation: Reporter assays use an easily measured gene product as a stand-in for the process of interest.

Experiment [7] concerns the target T4, Tyrosyl-tRNA synthetase, putative (Trypanosoma cruzi (strain CL Brener)) (UniProt Q4DSP6).
T4 sequence (whole entry): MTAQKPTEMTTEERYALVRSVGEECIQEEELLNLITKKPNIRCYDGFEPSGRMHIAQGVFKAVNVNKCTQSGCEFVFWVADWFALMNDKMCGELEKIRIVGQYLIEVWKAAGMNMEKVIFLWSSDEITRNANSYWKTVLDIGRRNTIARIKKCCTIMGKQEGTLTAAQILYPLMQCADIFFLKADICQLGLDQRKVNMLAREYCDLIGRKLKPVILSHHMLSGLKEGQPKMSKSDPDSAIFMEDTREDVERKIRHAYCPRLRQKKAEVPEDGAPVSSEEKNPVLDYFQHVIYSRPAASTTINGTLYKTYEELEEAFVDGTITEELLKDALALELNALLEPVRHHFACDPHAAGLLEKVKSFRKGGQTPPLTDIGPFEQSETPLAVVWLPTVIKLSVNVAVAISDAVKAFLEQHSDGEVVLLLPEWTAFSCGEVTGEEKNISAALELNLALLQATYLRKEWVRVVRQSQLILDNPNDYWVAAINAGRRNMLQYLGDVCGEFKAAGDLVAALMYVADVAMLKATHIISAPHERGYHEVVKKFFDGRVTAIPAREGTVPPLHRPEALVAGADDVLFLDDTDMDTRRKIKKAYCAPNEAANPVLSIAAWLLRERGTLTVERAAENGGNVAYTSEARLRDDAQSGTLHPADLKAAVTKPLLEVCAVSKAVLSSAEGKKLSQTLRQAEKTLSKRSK
Briefly: Trypanosoma cruzi tyrosyl tRNA synthetase (TcYRS) _High Tyrosine SOP. Note: in the data most compounds retested in dose-response had high values. In kind it is functional. The note with it: 30 µM.

The target in experiment [8] is T4, Tyrosyl-tRNA synthetase, putative (Trypanosoma cruzi (strain CL Brener)). Briefly: Trypanosoma cruzi tyrosyl tRNA synthetase (TcYRS) SOP. In kind it is functional. The note with it: 30 µM.
Experiment [9] deals with Chromo domain-containing protein 1 (Saccharomyces cerevisiae (strain ATCC 204508 / S288c) (Baker's yeast)) (UniProt P32657). Description: ScCHD-1 Enzyme Inhibition Assay. Note: in the data most compounds retested in dose-response had high values. Conditions: 30 µM. The format is functional.

For some of these results: Entries with a potency or affinity are not part of this list.

The text below walks through data of ChEMBL document CHEMBL3988442, “University of Dundee, Small-Polar-MMV Screening Library” (2021).

Chain of Sialic acid-binding Ig-like lectin 9 (Homo sapiens) (Q9Y336 whole entry): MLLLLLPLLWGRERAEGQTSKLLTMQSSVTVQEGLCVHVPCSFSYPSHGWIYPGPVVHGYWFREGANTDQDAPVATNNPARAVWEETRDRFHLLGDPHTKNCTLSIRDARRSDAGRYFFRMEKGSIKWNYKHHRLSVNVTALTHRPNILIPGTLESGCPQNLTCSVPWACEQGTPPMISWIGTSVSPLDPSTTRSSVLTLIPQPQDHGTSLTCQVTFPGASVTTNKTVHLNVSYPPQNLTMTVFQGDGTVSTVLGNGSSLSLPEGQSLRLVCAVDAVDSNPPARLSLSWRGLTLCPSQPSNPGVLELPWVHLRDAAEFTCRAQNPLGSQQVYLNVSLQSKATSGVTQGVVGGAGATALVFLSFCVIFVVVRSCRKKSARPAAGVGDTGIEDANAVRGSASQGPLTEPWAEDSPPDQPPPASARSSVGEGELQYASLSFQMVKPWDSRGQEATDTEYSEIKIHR
Chain of Chromo domain-containing protein 1 (Saccharomyces cerevisiae (strain ATCC 204508 / S288c) (Baker's yeast)) (P32657 whole entry, the tested form may be a part): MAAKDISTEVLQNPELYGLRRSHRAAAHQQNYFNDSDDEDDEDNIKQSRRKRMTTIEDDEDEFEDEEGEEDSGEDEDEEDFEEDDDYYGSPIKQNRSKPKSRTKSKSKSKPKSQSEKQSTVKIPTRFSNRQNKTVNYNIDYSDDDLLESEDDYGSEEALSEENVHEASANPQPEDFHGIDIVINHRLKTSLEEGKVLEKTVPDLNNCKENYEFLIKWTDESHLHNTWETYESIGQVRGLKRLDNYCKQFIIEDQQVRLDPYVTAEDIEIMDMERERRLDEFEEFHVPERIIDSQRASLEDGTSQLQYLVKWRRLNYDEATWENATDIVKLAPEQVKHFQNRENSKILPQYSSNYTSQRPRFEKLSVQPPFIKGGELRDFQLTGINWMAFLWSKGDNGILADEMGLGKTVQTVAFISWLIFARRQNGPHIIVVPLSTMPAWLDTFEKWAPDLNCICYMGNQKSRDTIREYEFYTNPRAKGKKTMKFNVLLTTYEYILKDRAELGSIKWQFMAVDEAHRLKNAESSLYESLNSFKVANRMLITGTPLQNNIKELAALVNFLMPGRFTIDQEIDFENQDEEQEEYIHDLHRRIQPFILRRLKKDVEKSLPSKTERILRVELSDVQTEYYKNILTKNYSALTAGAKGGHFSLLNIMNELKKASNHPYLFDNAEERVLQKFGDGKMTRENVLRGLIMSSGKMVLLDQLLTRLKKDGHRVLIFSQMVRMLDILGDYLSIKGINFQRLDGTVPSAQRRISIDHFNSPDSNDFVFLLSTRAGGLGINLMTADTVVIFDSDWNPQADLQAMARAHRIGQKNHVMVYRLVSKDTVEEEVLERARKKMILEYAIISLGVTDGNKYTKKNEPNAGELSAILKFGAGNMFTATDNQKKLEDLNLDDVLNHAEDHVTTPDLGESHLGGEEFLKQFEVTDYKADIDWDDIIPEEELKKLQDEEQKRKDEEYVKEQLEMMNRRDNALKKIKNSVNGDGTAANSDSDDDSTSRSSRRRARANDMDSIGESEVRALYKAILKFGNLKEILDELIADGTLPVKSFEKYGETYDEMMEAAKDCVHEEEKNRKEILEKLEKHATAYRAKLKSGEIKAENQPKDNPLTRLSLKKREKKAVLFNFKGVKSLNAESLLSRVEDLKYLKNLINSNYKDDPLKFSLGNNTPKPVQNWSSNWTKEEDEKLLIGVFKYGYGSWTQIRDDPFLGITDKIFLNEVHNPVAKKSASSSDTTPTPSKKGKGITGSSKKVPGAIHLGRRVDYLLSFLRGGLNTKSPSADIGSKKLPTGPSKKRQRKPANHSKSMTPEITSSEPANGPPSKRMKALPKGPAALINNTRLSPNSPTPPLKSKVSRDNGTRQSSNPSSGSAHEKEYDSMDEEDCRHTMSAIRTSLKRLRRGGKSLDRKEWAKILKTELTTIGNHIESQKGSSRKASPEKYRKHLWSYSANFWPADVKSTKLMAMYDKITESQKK
Chain of Protein translocase subunit SecA (Escherichia coli (strain K12)) (P10408 whole entry): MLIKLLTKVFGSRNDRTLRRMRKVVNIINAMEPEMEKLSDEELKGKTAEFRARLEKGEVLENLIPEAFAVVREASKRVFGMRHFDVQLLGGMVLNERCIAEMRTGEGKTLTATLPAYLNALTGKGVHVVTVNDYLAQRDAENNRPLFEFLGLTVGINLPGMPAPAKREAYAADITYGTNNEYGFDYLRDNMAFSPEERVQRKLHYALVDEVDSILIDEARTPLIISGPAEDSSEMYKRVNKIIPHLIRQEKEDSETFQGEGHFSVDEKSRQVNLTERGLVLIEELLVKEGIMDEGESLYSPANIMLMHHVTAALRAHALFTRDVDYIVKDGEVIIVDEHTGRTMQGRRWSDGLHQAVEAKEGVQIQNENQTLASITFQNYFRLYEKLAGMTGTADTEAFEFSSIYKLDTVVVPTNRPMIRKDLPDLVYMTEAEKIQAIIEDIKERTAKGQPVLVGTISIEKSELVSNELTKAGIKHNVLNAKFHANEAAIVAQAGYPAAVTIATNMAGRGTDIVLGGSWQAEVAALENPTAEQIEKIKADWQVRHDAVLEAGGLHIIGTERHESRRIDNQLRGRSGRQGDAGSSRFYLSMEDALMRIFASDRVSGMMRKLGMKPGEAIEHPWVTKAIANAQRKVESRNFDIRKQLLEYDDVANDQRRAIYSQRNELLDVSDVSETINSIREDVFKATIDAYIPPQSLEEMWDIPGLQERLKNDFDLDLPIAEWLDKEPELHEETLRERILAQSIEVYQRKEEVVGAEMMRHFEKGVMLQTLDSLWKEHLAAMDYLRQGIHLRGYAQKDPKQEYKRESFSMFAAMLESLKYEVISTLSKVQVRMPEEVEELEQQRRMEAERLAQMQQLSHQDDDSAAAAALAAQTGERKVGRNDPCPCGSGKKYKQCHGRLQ

On to `CN(CC1COc2ccccc2O1)C(=O)NCCCn1ccnc1` (stereo not drawn), for which the Percent Effect in experiment [1] was -1.25%; in [2], 0%; in experiment [3], 12.1%; in experiment [4] it was -8.39%; in the experiment with Trypanosoma cruzi, -4.7%; in experiment [5], -3.06%. The Percent Effect is -0.835% in experiment [6]; 27.3% in the experiment listed under Homo sapiens; -3.43% in experiment [7]; -7.32% in experiment [8]; 7.75% in experiment [9].

As for `CCN(C(c1cccnc1)c1ccc2c(c1)CCO2)S(C)(=O)=O` (stereo not drawn), the Percent Effect in experiment [1] is -3.35%; in [2], 5.48%; in [3], -1.35%; in [4], 6.82%; with Trypanosoma cruzi, 6.75%; in experiment [5], -6.79%. In addition, the Percent Effect in [6] was 3.17%; in the experiment listed under Homo sapiens it was 4.95%; in [7], 1.04%; in experiment [8] it was 8.64%; in experiment [9] it was -2.4%.

On to `Cc1nnc(C(C)N2CCN(Cc3ccc4c(c3)OCO4)CC2)o1` (stereo not drawn), for which the Percent Effect is -8% in [1]; 8.11% in [2]; -13.4% in [3]; 7.45% in experiment [4]; -4.62% in the experiment with Trypanosoma cruzi; -4.01% in experiment [5]. For the same molecule, the Percent Effect in experiment [6] is -0.36%; in the experiment filed under Homo sapiens it was 13.3%; in experiment [7], -0.493%; in [8] it was -8.64%; in experiment [9] it was 2.83%.

On to `COCCN1CCC(CNC(=O)C2(c3cccc(C)c3)CC2)CC1`, for which the Percent Effect was -2.68% in experiment [1]; 3.8% in experiment [2]; 0.953% in experiment [3]; 1.27% in experiment [4]; -4.82% in the experiment on Trypanosoma cruzi; 2.8% in experiment [5]. Also, the Percent Effect is 0.172% in experiment [6]; 7.85% in the experiment listed under Homo sapiens; 1.04% in experiment [7]; 2.53% in [8]; -25% in experiment [9].

Take `COC[C@@H]1CC[C@H]2[C@H](CCN2C(=O)c2ccncc2F)O1`: the Percent Effect in experiment [1] was -5.45%; in experiment [2] it was 2.7%; in experiment [3] it was -0.0287%; in experiment [4] it was 17.9%; in the experiment with Trypanosoma cruzi, 2.05%; in experiment [5], 2.73%. The Percent Effect in [6] is -4.21%; in the experiment listed under Homo sapiens it was -15.4%; in [7] it was 5.38%; in experiment [8], 13.6%; in experiment [9] it was -2.68%.

Consider `CCNC(=O)N1CCC2(C1)c1ccccc1S(=O)(=O)N2CCC(C)C` (stereo not drawn), for which the Percent Effect is -3.49% in [1]; 5.33% in experiment [2]; 5.91% in experiment [3]; -1.77% in [4]; 5.99% in the experiment on Trypanosoma cruzi; -52.5% in experiment [5]. The Percent Effect was 5.3% in experiment [6]; -14.8% in the experiment listed under Homo sapiens; 1.04% in experiment [7]; 0% in experiment [8]; -0.42% in experiment [9].

As to `Cc1nnc(NC(=O)CN(C)CC2CCCN2c2cccnn2)s1` (stereo not drawn), the Percent Effect in experiment [1] was -6.6%; in [2], -2.7%; in [3], -10.9%; in [4], 17.7%; in the experiment with Trypanosoma cruzi, -1.56%; in experiment [5], -1.67%. The Percent Effect stood at 17.3% in [6]; 17.7% in the experiment filed under Homo sapiens; 5.94% in experiment [7]; 1.22% in experiment [8]; 0.656% in experiment [9].

Turning to `Cc1ccc(C(=O)Nc2cc(C(C)C)n[nH]2)cn1`, the Percent Effect was -6.49% in [1]; 5.2% in experiment [2]; 97.8% in [3]; 4.24% in experiment [4]; -5.06% with Trypanosoma cruzi; 3.56% in experiment [5]. Further, the Percent Effect in [6] is 10.3%; in the experiment filed under Homo sapiens, 75.7%; in experiment [7], 3.88%; in experiment [8], 9.76%; in experiment [9], -5.01%.
